Reference: PubChem BioAssay (NCI)
Where “and” joins values, the source holds several entries; their conditions need not be identical. Equal entries are not always repeated. This is part of a sample that, as a whole, favours compounds with a hit. Of some 83,000 tested, about 20% had one in any assay.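 Negative percent growth values reflect cell death: -40 means 40% of the cells present at the start died, and -100 means all died.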 A number with no mark means an inactive call. Calls of active or inactive are those of the source. The calls were made as follows: active = growth percent below 10; inactive = the rest.

Test system: MDA-MB-468 breast
Assay: NCI-60 one-dose screen, 48 h (100 = growth as untreated, 0 = no growth, -100 = all killed)
Conditions: 10 µM unless noted

Question: `Cc1cc(Cl)nc(N(CCCNc2ccnc3cc(Cl)ccc23)Cc2ccccn2)n1` was tested. Which growth did it give?
Answer: 0.122% (active)

Question: `N#CCCc1c[nH]c2ccccc12` was tested. Which growth did it give?
Answer: 94.5%

Question: For `CCCn1cnc2c(c1=N)C(c1ccc(F)cc1)c1sc3c(C)cccc3c1O2` (centres undefined), which growth is on record?
Answer: -26.7% (active)

Question: Which growth does the source give for `Nc1c(Br)cc(Br)c2c1[nH]c(=O)c1ccccc12` here?
Answer: -20.4% (active)

Question: For `COc1ccc(C(=O)N2N=C(c3ccc(Br)cc3)CC2c2cn(-c3ccccc3)nc2-c2ccccc2)cc1` (centres undefined), which growth is on record?
Answer: 69%

Question: With `O=C(Nc1ccc(CN2CCOCC2)c(C(F)(F)F)c1)c1nc2ccc3[nH]ncc3c2c2c1CCCC2` as the compound, how does the growth read?
Answer: 97.2%

Question: For `Nc1nc2ccccc2c2c(=O)c3cc(Cl)ccc3sc12`, which growth is on record?
Answer: 21.3%

Question: How did the growth turn out when `O=C(Cn1c(-c2ccccc2)nc2cc(Cl)c(Cl)cc21)N=Nc1c(O)[nH]c2ccc(Cl)cc12` was run?
Answer: 61.7%

Question: How did the growth turn out when `COC(=O)C[C@@H]1CC=CC(=O)/C1=C(O)/C=C/c1ccccc1` was run?
Answer: -85.5% (active)

Question: For `COc1ccccc1N1C(=O)/C(=C/C2=Cc3ccccc3OC2)SC1=S`, which growth is on record?
Answer: 95%

Question: Which growth does the source give for `CCN1CC(CCN2CCOCC2)C(C(c2ccccc2)c2ccccc2)C1=O` (centres undefined) here?
Answer: 102%

Question: With `Cc1ccc(-c2ccc(Nc3ccccc3)nn2)cc1S(N)(=O)=O` as the compound, how does the growth read?
Answer: 64%

Question: Which growth does the source give for `CC1(C)CC[C@]2(C(=O)N3CCOCC3)CC[C@]3(C)C(=CC[C@@H]4[C@@]5(C)C/C(=C/c6ccncc6)C(=O)C(C)(C)[C@@H]5CC[C@]43C)[C@@H]2C1` here?
Answer: 3.46% (active)

Question: `Cc1cc(Cl)cc(CN(Cc2ccccc2)Cc2c(O)ccc3ccccc23)c1O` was tested. Which growth did it give?
Answer: 102%

Question: How did the growth turn out when `COc1cc2ncnc3c2cc1OCCCCCN(C)Cc1ccc(Br)cc1N3` was run?
Answer: -26.6% (active)

Question: For `CCOc1ccc2nc3cc(N)ccc3c(N)c2c1`, which growth is on record?
Answer: -84.6% (active) and -33.5% (active)

Question: Which growth does the source give for `CNC(=O)c1ccccc1Nc1nc(Nc2cc(OC)c(OC)c(OC)c2)ncc1Br` here?
Answer: -46.6% (active)

Question: `OCCNc1nc(NCCO)nc(Nc2ccc(C3=NN(c4cc(Cl)cc(Cl)c4)C(c4ccccc4)C3)cc2)n1` (centres undefined) was tested. Which growth did it give?
Answer: 73.5%

Question: Which growth does the source give for `Cc1cc2nc3c4cc(Cl)ccc4n(CC(=S)NCCN(C)C)c3nc2cc1C` here?
Answer: -89.3% (active)

Question: With `COc1nc2c(c(=O)n1C)CN(Cc1ccccc1)C=N2` as the compound, how does the growth read?
Answer: 97.6%

Question: With `NCCCNc1nc2ccccc2c2c(=O)c3cc(OC(F)(F)F)ccc3sc12` as the compound, how does the growth read?
Answer: -69.8% (active)

Question: With `CCC/C(=N\NC(N)=O)C(OC)OC` as the compound, how does the growth read?
Answer: 103%

Question: How did the growth turn out when `CSCC[C@@H]1C(=O)N(C)[C@H](C(C)(C)C)N1C(=O)c1ccccc1` was run?
Answer: 105%

Question: For `NCC(O)C(O)C(O)C(O)CO` (centres undefined), which growth is on record?
Answer: 98.7%

Question: For `O=C(OCC(O)(CO)C(=O)NC12CC3CC(CC(C3)C1)C2)c1ccc(Cl)cc1` (centres undefined), which growth is on record?
Answer: 100%

Question: How did the growth turn out when `CCN(CC)CCCC(C)Nc1ccnc(/C=C/c2ccc(Cl)cc2)c1` (centres undefined) was run?
Answer: -84.5% (active)

Question: `Cc1ccc2sc3c(NCCN)nc4ccccc4c3c(=O)c2c1` was tested. Which growth did it give?
Answer: 56.8%

Question: Which growth does the source give for `Cc1ccc(N)c(O)c1` here?
Answer: 78.7%

Question: How did the growth turn out when `Nc1n[nH]c(-c2cc(Cl)ccc2O)c1-c1ccccc1` was run?
Answer: 83.5%

Question: `Cc1ccc(NC(=O)CSc2nnc3n(Cc4ccccc4)c(=O)c4c(C)c(C(N)=O)sc4n23)cc1` was tested. Which growth did it give?
Answer: 107%

Question: With `CCN(CC)CCNC(=O)n1cc(-c2ccncc2)c(-c2cc(Cl)cc(OC)c2)n1` as the compound, how does the growth read?
Answer: 80.5%

Question: With `O=Cc1ccc(O)c2ncccc12` as the compound, how does the growth read?
Answer: 27.4%

Question: For `CN1CCN(Cc2ccc(NC(=O)c3cc(C#Cc4cnc(N)c5ncccc45)n(C)n3)cc2C(F)(F)F)CC1`, which growth is on record?
Answer: 104%

Question: For `O=C(c1ccccc1)C1OC1c1ccc([N+](=O)[O-])cc1` (centres undefined), which growth is on record?
Answer: 29.2%

Question: `COc1ccc(-c2cn(-c3ccccc3)c(-c3ccccc3)n2)cc1OC` was tested. Which growth did it give?
Answer: 9.76% (active)

Question: How did the growth turn out when `NS(=O)(=O)c1ccc(C(=O)N=Nc2c(O)[nH]c3c(F)cccc23)cc1` was run?
Answer: 96.3%

Question: `CCCCCOC(=O)Nc1nc(=O)n(C2O[C@H](C)[C@@H](O)[C@H]2O)cc1F` (some centres undefined) was tested. Which growth did it give?
Answer: 99.1%

Question: For `CC(CN1CCN(CC(C)Nc2ccnc3cc(Cl)ccc23)CC1)Nc1ccnc2cc(Cl)ccc12` (centres undefined), which growth is on record?
Answer: -62.8% (active)

Question: `Cn1c(=O)c2c(nc3n(-c4ccc(Cl)cc4Cl)c(Sc4nc(-c5ccccc5)c(C#N)c(=O)[nH]4)cn23)n(C)c1=O` was tested. Which growth did it give?
Answer: 60.5%
